# Measured values taken from PubChem BioAssay (NCATS).
# Records with an inconclusive call do not appear. Where a call stands in place of a potency, no number is given. Calls of active or inactive are those of the source. Calls follow the shape of the dose curve; as a rule, active = well fitted curve in the direction sought with a large enough effect; inconclusive = small, poorly fitted or top-dose-only effect, or another doubt; inactive = no such curve, though single readings can be large; an effect the other way counts as inactive or inconclusive.
# Assays:
# [1] = qHTS of pediatric cancer cell lines to identify multiple opportunities for drug repurposing: Confirmatory screen for NB-EBc1 cells (AID 1347115);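 also: cells exposed to compound for 48 h before the viability read; nearly all actives have a fitted effect of over 45% in size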
# Summary of the method: (§1)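 Viability after 48 h compound treatment at 37C, 500-1,000 cells/well, read as ATP luminescence with CellTiter-Glo. Primary screens used 11-point (MIPE, 0.78 nM-46 µM) or 8-point (NPC, 0.59 nM-46 µM) final concentrations; follow-up screens used 11-point dilutions.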
# [2] = qHTS of pediatric cancer cell lines to identify multiple opportunities for drug repurposing: Confirmatory screen for TC32 cells (AID 1347118);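 also: cells exposed to compound for 48 h before the read; nearly all actives have a fitted effect of over 65% in size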
# Summary of the method: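 Luminescent ATP read-out (CellTiter-Glo) of metabolically active TC32 cells after 48 h exposure. Concentration-response curves came from 11-point (MIPE, 0.78 nM–46 µM) or 8-point (NPC, 0.59 nM–46 µM) primary titrations; follow-up used 11 points.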
# [3] = qHTS of pediatric cancer cell lines to identify multiple opportunities for drug repurposing: Confirmatory screen for control Hh wild type fibroblast cells (AID 1347121); also: nearly all actives have a fitted effect of over 70% in size
# Summary of the method: as §1
# [4] = qHTS of pediatric cancer cell lines to identify multiple opportunities for drug repurposing: Confirmatory screen for Rh41 cells (AID 1347123);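 also: 48 h compound exposure; nearly all actives have a fitted effect of over 60% in size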
# Summary of the method: as §1
# [5] = qHTS of pediatric cancer cell lines to identify multiple opportunities for drug repurposing: Confirmatory screen for RD cells (AID 1347124);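 also: cells exposed to compound for 48 h before viability readout; nearly all actives have a fitted effect of over 65% in size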
# Summary of the method: as §1
# [6] = qHTS of pediatric cancer cell lines to identify multiple opportunities for drug repurposing: Confirmatory screen for LAN-5 cells (AID 1347113); also: nearly all actives have a fitted effect of over 65% in size
# Summary of the method: as §1
# [7] = qHTS of pediatric cancer cell lines to identify multiple opportunities for drug repurposing: Confirmatory screen for SJ-GBM2 cells (AID 1347116); also: nearly all actives have a fitted effect of over 60% in size
# Summary of the method: (§2)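 Viability measured as metabolically active cells via CellTiter-Glo luminescence following 48 hours of compound exposure, 11-point dilutions in confirmatory testing. 500-1,000 cells/well plated 5 hours before dosing; controls were DMSO and 2.3 µM bortezomib.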
# [8] = qHTS of pediatric cancer cell lines to identify multiple opportunities for drug repurposing: Confirmatory screen for U-2 OS cells (AID 1347122); also: nearly all actives have a fitted effect of over 65% in size
# Summary of the method: as §1
# [9] = qHTS of pediatric cancer cell lines to identify multiple opportunities for drug repurposing: Confirmatory screen for DAOY cells (AID 1347114); also: nearly all actives have a fitted effect of over 65% in size
# Summary of the method: as §2
# [10] = qHTS of pediatric cancer cell lines to identify multiple opportunities for drug repurposing: Confirmatory screen for MG 63 (6-TG R) cells (AID 1347119); also: nearly all actives have a fitted effect of over 55% in size
# Summary of the method: as §1
# Potency is read from the fitted curve at half-maximal effect.
SMILES,Potency [1],Potency [2],Potency [3],Potency [4],Potency [5],Potency [6],Potency [7],Potency [8],Potency [9],Potency [10]
CC[C@@H]1C=C(C)C[C@H](C)C[C@H](OC)[C@H]2O[C@@](O)(C(=O)C(=O)N3CCCC[C@@H]3C(=O)O[C@H](C(C)=C[C@@H]3CC[C@H](Cl)[C@H](OC)C3)[C@H](C)[C@@H](O)CC1=O)[C@H](C)C[C@H]2OC,23.3 µM (active),18.5 µM (active),inactive,13.1 µM (active),inactive,,,,,
CC1(C)CCC2=C(O1)c1ccccc1C(=O)C2=O,,23.3 µM (active),,8.27 µM (active),0.465 µM (active),9.27 µM (active),1.31 µM (active),23.3 µM (active),,
CO[C@H]1C[C@@H]2CC[C@@H](C)[C@@](O)(O2)C(=O)C(=O)N2CCCC[C@@H]2C(=O)O[C@H]([C@H](C)C[C@@H]2CC[C@H](OP(C)(C)=O)[C@H](OC)C2)CC(=O)[C@H](C)C=C(C)[C@@H](O)[C@@H](OC)C(=O)[C@H](C)C[C@H](C)C=CC=CC=C1C,,10.4 µM (active),inactive,4.65 µM (active),,,,14.7 µM (active),,
O=C(CCCCCCC(=O)Nc1ccccc1)NO,,,inactive,,,,,,,
CCCCCCCCCCCC1=C(O)C(=O)C=C(O)C1=O,inactive,10.4 µM (active),inactive,inactive,inactive,,inactive,,inactive,inactive
Cc1cc(OCCCc2c(C(=O)O)n(Cc3cccnc3)c3c(-c4c(COc5ccc(N6CCN([S+](C)(=O)[O-])CC6)cc5)nn(C)c4C)cccc23)cc(C)c1Cl,inactive,,,1.04 µM (active),,,,2.61 µM (active),,
O=C(O)c1ccc(-c2cc3cccnc3c(-c3ccc4nonc4c3)n2)cc1,,2.61 µM (active),,7.37 µM (active),7.37 µM (active),,,,,
COc1ccc2c(Oc3ccc(NC(=O)c4c(C)n(CC(C)(C)O)n(-c5ccccc5)c4=O)cc3F)ccnc2c1,,,inactive,23.3 µM (active),inactive,inactive,,,,
COc1ccc(-c2coc3cc(O)cc(O)c3c2=O)cc1,inactive,1.04 µM (active),inactive,,,,,inactive,inactive,inactive
CC(=O)Oc1cc2c(s1)CCN(C(C(=O)C1CC1)c1ccccc1F)C2 (configuration not stated),inactive,inactive,inactive,14.7 µM (active),,inactive,4.14 µM (active),,,inactive
O=C(O)CCC1CCC(c2cc(F)ccc2F)(S(=O)(=O)c2ccc(Cl)cc2)CC1 (configuration not stated),inactive,20.8 µM (active),inactive,,inactive,,inactive,,,inactive
COc1cc2nc(-c3ccc(N4CCN(C)CC4)cc3)nc(NCCN3CCOCC3)c2cc1OC,,,inactive,0.414 µM (active),0.208 µM (active),,,0.261 µM (active),1.17 µM (active),
CN[C@@H](C)C(=O)N[C@H]1CN(C(=O)CC(C)C)CC[C@H]2CC[C@@H](C(=O)NC(c3ccccc3)c3ccccc3)N2C1=O,inactive,8.27 µM (active),inactive,,inactive,inactive,inactive,inactive,,inactive
O=c1[nH]cnc2c1ncn2[C@H]1CC[C@@H](CO)O1,inactive,inactive,inactive,inactive,inactive,,inactive,,inactive,inactive
CC=C(C)C(=O)O[C@H]1C(C)=C[C@]23C(=O)[C@@H](C=C(CO)[C@@H](O)[C@]12O)[C@H]1[C@@H](C[C@H]3C)C1(C)C,inactive,,inactive,13.1 µM (active),inactive,,inactive,0.0233 µM (active),,
COc1ncc(-c2ccc3nccc(-c4ccnnc4)c3c2)cc1NS(=O)(=O)c1ccc(F)cc1F,8.27 µM (active),0.0369 µM (active),,0.0369 µM (active),inactive,0.0737 µM (active),,,,0.0037 µM (active)
O=C(NCc1ccncc1)C12C[C@H]3C[C@@H](C1)CC(c1ccc(Cl)cc1)(C3)C2,,9.27 µM (active),inactive,14.7 µM (active),,,,26.1 µM (active),13.1 µM (active),
CO[C@H]1C[C@@H]2CC[C@@H](C)[C@@](O)(O2)C(=O)C(=O)N2CCCC[C@@H]2C(=O)O[C@H]([C@H](C)C[C@@H]2CC[C@H](OCCO)[C@H](OC)C2)CC(=O)[C@H](C)C=C(C)[C@@H](O)[C@@H](OC)C(=O)[C@H](C)C[C@H](C)C=CC=CC=C1C,inactive,,inactive,,inactive,,inactive,,,
CC[C@]1(O)C[C@@H]2CN(CCc3c([nH]c4ccccc34)[C@@](C(=O)OC)(c3cc4c(cc3OC)N(C=O)[C@@H]3C45CCN4CC=C[C@](CC)([C@H]45)[C@@H](OC(C)=O)[C@]3(O)C(=O)OC)C2)C1 (some centres not stated),inactive,,inactive,,inactive,inactive,,inactive,,inactive
CC(=NNC(=S)N1CCC1)c1ccccn1,inactive,inactive,inactive,,inactive,inactive,inactive,,,inactive
Cc1[nH]c(C=C2C(=O)Nc3ccc(S(=O)(=O)Cc4c(Cl)cccc4Cl)cc32)c(C)c1C(=O)N1CCC[C@H]1CN1CCCC1,inactive,11.7 µM (active),32.9 µM (active),,,9.27 µM (active),,,,32.9 µM (active)
COc1cccc(-c2cc(=O)c3ccccc3o2)c1N,inactive,20.8 µM (active),inactive,,0.465 µM (active),,,inactive,inactive,inactive
Cc1nnc(C(C)C)n1C1C[C@H]2CC[C@@H](C1)N2CC[C@H](NC(=O)C1CCC(F)(F)CC1)c1ccccc1 (some centres not stated),7.37 µM (active),,,inactive,7.37 µM (active),,10.4 µM (active),inactive,inactive,
Oc1ccc(C2CCN(c3ccnc4ccccc34)CC2)cc1O,14.7 µM (active),9.27 µM (active),7.37 µM (active),5.85 µM (active),0.928 µM (active),,1.17 µM (active),2.93 µM (active),5.85 µM (active),2.33 µM (active)
N[C@@]1(C(=O)O)CS(=O)(=O)[C@H]2[C@H](C(=O)O)[C@H]21,inactive,0.0522 µM (active),inactive,inactive,inactive,,,inactive,inactive,13.1 µM (active)
CNC1CCC(N(Cc2cccc(-c3ccncc3)c2)C(=O)c2sc3c(F)ccc(F)c3c2Cl)CC1 (configuration not stated),inactive,13.1 µM (active),,10.4 µM (active),,,,,20.8 µM (active),
O=C(Nc1cccc(Br)c1)c1cccc(S(=O)(=O)N2CCCCCC2)c1,,,inactive,,inactive,inactive,inactive,inactive,,
